Screening data as filed in PubChem BioAssay.
TbPYK inhibitor: T. brucei pyruvate kinase inhibition | Q57TT1 | 410,000 compounds, 0.12% hits | Potency, µM (series often up to 76.8 µM), most hits filed as inhibitors | TbPYK enzyme, Kinase-Glo Plus ATP luminescence, 45 min; note: nearly all actives have a fitted effect of over 50% in size
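TbPYK + substrate in 50 mM TEA pH 7.2, 100 mM KCl, 10 mM MgCl2, 0.05% BSA, 0.01% Tween-20; cpd pinned; ADP 130 uM final; 45 min RT; Kinase-Glo Plus 10 min; luminescence endpoint.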
Cycloheximide cs: counter-screen for Shiga toxin inhibitors: cycloheximide protein synthesis inhibition; max response, %; 300,000 compounds, 12% hits; cell reporter, cycloheximide protein synthesis inhibition counterscreen; in the data active = max response mostly above about 13%, no sharp cut-off; inactive = mostly below about 14%; note: read at 38.3 µM for the half of the compounds with a filed dose
FBPA Giardia inh: blocks Giardia fructose-bisphosphate aldolase activity; Potency, µM (titrated, usually from 59.6 µM), most hits filed as inhibitors; AID 2451; 290,000 compounds, 0.71% hits; purified Giardia FBPA; A8B2U2; note: nearly all actives have a fitted effect of over 55% in size
Target sequence (A8B2U2 whole entry, looked up): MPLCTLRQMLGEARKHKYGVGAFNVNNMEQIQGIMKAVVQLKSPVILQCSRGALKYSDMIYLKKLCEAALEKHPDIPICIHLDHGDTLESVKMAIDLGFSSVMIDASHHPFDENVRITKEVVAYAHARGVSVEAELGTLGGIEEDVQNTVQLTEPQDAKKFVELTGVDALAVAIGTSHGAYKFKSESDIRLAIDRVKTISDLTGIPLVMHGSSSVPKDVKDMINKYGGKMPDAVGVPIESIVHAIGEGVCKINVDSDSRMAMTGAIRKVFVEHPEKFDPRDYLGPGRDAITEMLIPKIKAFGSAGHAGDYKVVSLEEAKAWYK
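40 nM FBPA preincubated 10 min at RT with compound (up to 57.5 uM final), then substrate plus GAPDH/TPI/NAD/arsenate coupling and diaphorase/resazurin added. Fluorescence read after 20 min at RT, 525/598 nm.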
LmPK inhibitor: blocks Leishmania mexicana pyruvate kinase activity; Q27686; purified LmPK, Kinase-Glo ATP luminescence, 1 h; Potency, µM (highest dose often 57.5 µM), usual class: inhibitors; 290,000 compounds, 0.37% hits; AID 1721
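0.1 nM LmPK, 0.5 mM PEP, 0.1 mM ADP; 50 mM imidazole pH 7.2, 7 mM MgCl2, 50 mM KCl; 1 h RT. Kinase-Glo luminescence readout, normalized to no-enzyme (full inhibition) and uninhibited wells.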
Shiga inhibitor: inhibitors of Shiga toxin in Vero cells. AID 2315. 290,000 compounds, 9.2% hits. inhibition, % at 38.7 µM. Vero cells, Shiga toxin protein synthesis inhibition reporter; in the data active = inhibition mostly above about 28%, no sharp cut-off; inactive = mostly below about 43%
Sm TGR inh: S. mansoni TGR enzyme inhibition; Potency, µM (highest dose often 114 µM), usual class: inhibitors; Q962Y6; purified TGR, DTNB reduction, TNB absorbance 405 nm; 360,000 compounds, 3% hits; note: nearly all actives have a fitted effect of over 60% in size
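TGR 20 nM + NADPH 100 uM (dispensed conc.), cpd preinc 15 min RT; start with NADPH (500 uM addition) then DTNB (15 mM addition). Kinetic TNB absorbance, 405 nm filter. Four-parameter Hill fit across titration.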
Numbers stand for hits; – = inactive; ? = inconclusive; · = no result given; [ ] = remark or other dose. The full list was thinned out, with hits kept by preference. Unless noted, calls come from the whole dose curve; as a rule, active = well fitted curve in the direction sought with a large enough effect; inconclusive = small, poorly fitted or top-dose-only effect, or another doubt; inactive = no such curve, though single readings can be large; an effect the other way counts as inactive or inconclusive.

SMILES | TbPYK inhibitor | Cycloheximide cs | FBPA Giardia inh | LmPK inhibitor | Shiga inhibitor | Sm TGR inh
O=C(O)CCC(=O)c1ccc2c(c1)OCCCO2 | – | – | – | – | – | –
O=C1NC(=O)N(Cc2ccccc2Cl)C(=O)/C1=C/N1CCOCC1 | – | – | – | – | – | 3.5µM
CCOC(=O)c1cccc(NC(=O)CCc2c(C)nn(-c3ccc(N4CCCCC4)nn3)c2C)c1 | – | · | · | · | · | –
COc1ccccc1-c1cc(-c2cc(Cl)ccc2O)n[nH]1 | – | 17 | – | – | – | –
CN(C)c1ccc(-c2nnn(CC(=O)NCc3ccc4c(c3)OCO4)n2)cc1 | – | 27.5 | – | – | – | –
O=C(c1ccncc1)N(Cc1ccco1)Cc1cc2ccccc2[nH]c1=O | – | – | – | – | – | –
N#Cc1cccc(NC(=O)N2CC3(CCN(C(=O)c4cc(C(F)(F)F)cc(C(F)(F)F)c4)CC3)C2)c1 | – | · | – | · | · | ·
CCC1(O)CC2CN(CCc3c([nH]c4ccccc34)[C@@](C(=O)OC)(c3cc4c(cc3OC)N(C=O)[C@H]3[C@](O)(C(=O)OC)[C@H](OC(C)=O)[C@]5(CC)C=CCN6CC[C@]43[C@@H]65)C2)C1 (some centres undefined) | – | · | · | · | · | ·
Cc1c(Cl)cccc1NS(=O)(=O)c1ccc(-c2ccc(=O)[nH]n2)o1 | – | – | – | – | – | –
O=C(CSc1ccc(C(F)(F)F)cn1)Nc1ccccc1 | – | – | – | – | – | –
O=C(NCc1ccc2c(c1)OCO2)c1ccc2c(c1)OCCO2 | – | – | – | – | 18.1 | –
O=C(/C=C/c1ccc(Br)o1)OCc1ccccc1 | – | – | – | – | – | 22.4µM
Cc1ccc2nc(-c3ccc(NC(=O)COC(=O)c4cncc(Br)c4)cc3)sc2c1 | – | 38.7 | – | – | 64.3 | –
COc1ccccc1N1CCN(C(=O)CCSCc2ccccc2F)CC1 | – | – | – | – | 49 | –
COc1ccccc1-n1c(CNC(=O)c2cccs2)n[nH]c1=S | ? | – | ? | ? | – | –
COc1cc(/C=N/Nc2ccc(Cl)c(C(=O)O)c2)ccc1OC(=O)c1ccccc1F | – | 29 | – | – | 70 | –
CCOc1ccc(NC(=O)CSc2ccc3ccccc3n2)cc1 | – | · | · | · | · | –
Cc1ccc2nc(NC(=O)CSc3nncc(=O)n3N)sc2c1 | – | 34 | – | – | – | –
C(=C\c1ccccc1)/CSc1ccccn1 | – | 72.7 | – | – | 92.6 | –
C=CCn1c(O)c(/C(C)=N/NC(=S)Nc2ccccc2)c(=O)[nH]c1=O | – | 27 | ? | – | 60 | ?
O=C(COc1cccc(F)c1)NNC(=O)Cc1ccc(Br)cc1 | – | · | · | · | · | –
NS(=O)(=O)c1ccc(NC(=O)NC2CCCCC2)cc1 | – | – | – | – | – | –
CC(=O)Nc1ccc(-c2cc(C(=O)O)c3c(-c4ccccc4)[nH]nc3n2)cc1 | – | · | · | · | · | –
C=CCN(CC=C)C(=O)c1ccc2nc(Cc3ccc(OC)c(OC)c3)oc2c1 | – | 17 | – | – | – | –
COc1ccc(-c2ccnc(-c3ccc(O)cc3)n2)cc1 | – | 24.5 | – | – | – | –
SMILES | TbPYK inhibitor | Cycloheximide cs | FBPA Giardia inh | LmPK inhibitor | Shiga inhibitor | Sm TGR inh
COc1nc(Nc2ccc3c(c2)OCO3)nc(OC)n1 | – | – | – | – | 51.0 | –
CC(C)OP(=O)(OC(C)C)C(Nc1ccccc1)c1cccc2c1OCO2 (centres undefined) | – | 23 | – | – | – | –
CN(C)c1ccc(N=Cc2nc(-c3ccccc3)oc2OC(=O)c2cccc(Cl)c2)cc1 | – | 67.7 | – | – | 70.6 | –
CCN(CC)C(=O)C1CC(c2ccc(OC)cc2)=NO1 (centres undefined) | – | 40.5 | – | – | 82.4 | –
Cc1[nH]n(C(N)=S)c(=O)c1N=Nc1cc(-c2ccc(Br)cc2)[nH]n1 | – | 35 | – | – | – | –
O=[N+]([O-])c1cccc(/C=N/Nc2nc(N3CCOCC3)nc(N3CCOCC3)n2)c1 | – | – | – | – | – | –
Cc1ccc(C(=O)NNC(=O)CCC(=O)NCc2ccccc2)cc1Br | – | – | · | – | – | –
Cc1cc(C)nc(NC(=O)CSc2nc3ccccc3o2)n1 | – | 51 | – | – | 58 | –
O=C(Cn1ncn2c(cc3ccccc32)c1=O)NCc1ccc(F)cc1 | – | · | · | · | · | –
O=C(CN(C(=O)c1csnn1)c1ccc2c(c1)OCCO2)NCc1ccc(F)cc1 | – | – | – | – | – | –
Cc1ccccc1NC(=S)/C(=C(\[O-])c1ccc(C)c([N+](=O)[O-])c1)[n+]1ccccc1 | – | – | ? | – | – | –
COc1ccccc1CNC(=O)C1CC(c2ccccc2C(F)(F)F)=NO1 (centres undefined) | – | – | – | – | – | –
CN(C)c1ncc2nc(-c3ccc(F)cc3)c(=O)n(CCC#N)c2n1 | – | · | – | · | · | ·
Cc1ccc(S(=O)(=O)NC(=O)C2(C)CCN2C(=O)CC2CCCC2)nc1 (centres undefined) | – | · | · | · | · | ·
CCC(=O)Nc1nc(-c2ccc3c(c2)CC(C)N3S(C)(=O)=O)cs1 (centres undefined) | – | 26 | – | – | – | –
CN(Cc1ccccc1Cl)C(=O)C1CCC(=O)N(C2CCCCCC2)C1 (centres undefined) | – | 14.3 | – | – | – | –
COc1ccc(NC(=O)/C=C/C(=O)O)cc1Cl | – | – | – | – | – | –
COCCn1c(C)cc(C(=O)COC(=O)c2ccc3c(c2)NC(=O)CS3)c1C | – | 28 | – | – | 66 | –
NC(=O)c1ccc(N=Cc2ccc([N+](=O)[O-])s2)cc1 | – | – | ? | – | – | 14.1µM
O=C(Nc1cccc2cccnc12)c1ccccc1 | · | 24.8 | · | · | 43.3 | ·
COc1ccc(NC(=O)CSc2nc(N)c3cc4c(nc3n2)CCCC4)c(OC)c1 | – | – | – | – | – | –
COC(=O)Cn1c(SCc2ccccc2)nc2ccccc21 | – | 18 | – | – | – | –
CN(C(=O)c1ccc2c(c1)OCO2)C1CCCCC1 | – | 42 | · | – | 36 | –
CC(=O)c1cccc(NC(=O)c2csc3c2CCCCC3)c1 | – | 36.7 | – | – | 54.7 | –
Cc1ccccc1-c1nnc(SCC(=O)N2CCCCC2)o1 | – | · | · | · | · | –
SMILES | TbPYK inhibitor | Cycloheximide cs | FBPA Giardia inh | LmPK inhibitor | Shiga inhibitor | Sm TGR inh
COc1ccccc1CNC(=O)c1cc(-c2cc(F)ccc2OC(C)C)n[nH]1 | – | · | · | · | · | ·
COCC(=O)N1CCC2(CC1)CCN(c1cccc(-c3ccccc3)c1)CC2 | – | · | – | · | · | ·
O=c1c(-c2n[nH]c(=S)n2-c2ccccc2)cccn1Cc1cccc(Cl)c1 | 13µM | – | – | – | – | –
CCc1nn(C(C)C(=O)N2CCN(c3cccc(C(F)(F)F)c3)CC2)c(=O)c2cc3occc3n12 (centres undefined) | – | · | · | · | · | –
C[C@@H](NC(=O)[C@@H]1Cc2ccccc2CN1)C(=O)NC1CCCCC1 | – | – | · | – | – | –
CC(=O)c1cccc(N/C=C\C(=O)c2ccc(C)cc2)c1 | – | 42.2 | – | – | 65.4 | –
COc1cccc(Nc2ncnc3ccccc23)c1 | – | 30.5 | – | ? | 98.7 | –
CCOC(=O)C1CCCN(S(=O)(=O)c2cc3c4c(c2)CC(=O)N4CCC3)C1 (centres undefined) | – | · | · | · | · | –
CCOc1ccc(-c2nc(CSc3nnc(N)s3)cs2)cc1 | – | 31 | – | – | 117 | –
COC(=O)CSc1nc(NC(C)(C)C)nc(N(C)C)n1 | – | 33.0 | – | – | – | –
N#C/C(=C\c1cccc(O)c1)c1nc2ccccc2o1 | – | 58.6 | – | – | 85.2 | –
COc1ccccc1-c1c(C)nn2c(-c3ccccc3)cc(C)nc12 | – | – | – | – | – | –
COC(=O)C1CCN(C(=O)COC(=O)/C=C/c2ccc(O)c(OC)c2)CC1 | – | · | · | · | · | ·
